Data as given in PubChem BioAssay (Tox21).
Unmarked numbers belong to inactive results. Results filed as inconclusive are left out. Entries that show only a call come without a potency. Active and inactive are the calls of the source. Unless noted, calls follow the shape of the dose curve; as a rule, active = well fitted curve in the direction sought with a large enough effect in the repeat runs; inconclusive = weak or mixed curves; inactive = no such curve, though single readings can be large; an effect the other way counts as inactive or inconclusive.

Experiments:
[1] = A CellTox Green Cytotoxicity Assay to monitor cytotoxicity in HEK293 cells - 32 hour (AID 1224881); also: nearly all actives have a fitted effect of over 40% in size
How it was run: (§1)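 Fluorescence intensity, read at 0, 8, 16, 24, 32 and 40 h of compound treatment, reflected dye binding to DNA of dead HEK293 cells; compounds (23 nL, DMSO) were added 5 h after plating cells with reagent.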

[2] = A CellTox Green Cytotoxicity Assay to monitor cytotoxicity in HepG2 cells - 0 hour (AID 1224882); also: nearly all actives have a fitted effect of over 35% in size
How it was run: (§2)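 Using 1536-well format, dye-containing HepG2 suspension was seeded, allowed 5 h at 37 C/5% CO2, dosed by pintool with compounds, positive and negative controls, and imaged for fluorescence across 40 h.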

[3] = A CellTox Green Cytotoxicity Assay to monitor cytotoxicity in HepG2 cells - 32 hour (AID 1224883); also: nearly all actives have a fitted effect of over 50% in size
How it was run: as §2

[4] = A CellTox Green Cytotoxicity Assay to monitor cytotoxicity in HEK293 cells - 8 hour (AID 1224884); also: nearly all actives have a fitted effect of over 35% in size
How it was run: as §1

[5] = qHTS RealTime-Glo MT Cell Viability Assay in HepG2 cells - 16 hour (AID 1224885); also: nearly all actives have a fitted effect of over 50% in size
How it was run: (§3)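 Cells + NanoLuc/prosubstrate dispensed (600 cells/well) → 5 h at 37 C/5% CO2 → compounds in DMSO transferred → 40 h incubation at 37 C, luminescence read at 0, 8, 16, 24, 32, 40 h.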

[6] = qHTS RealTime-Glo MT Cell Viability Assay in HEK293 cells - 24 hour (AID 1224886); also: top concentration of the series differs between compounds; nearly all actives have a fitted effect of over 50% in size
How it was run: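 Tox21 10K qHTS, HEK293, 600 cells/well, RealTime-Glo reagent co-dispensed with cells; 5 h preincubation, compound by pintool, 37 C, luminescence at 0–40 h.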

[7] = qHTS RealTime-Glo MT Cell Viability Assay in HEK293 cells - 8 hour (AID 1224887); also: top concentration of the series differs between compounds; nearly all actives have a fitted effect of over 50% in size
How it was run: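 Viable HEK293 cells reduce a cell-permeant prosubstrate; the product diffuses out and is consumed by NanoLuc in the medium to give light. Compounds went in after a 5 h incubation and plates were read over the treatment course.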

[8] = A CellTox Green Cytotoxicity Assay to monitor cytotoxicity in HEK293 cells - 16 hour (AID 1224888); also: nearly all actives have a fitted effect of over 35% in size
How it was run: as §1

[9] = qHTS RealTime-Glo MT Cell Viability Assay in HepG2 cells - 0 hour (AID 1224889); also: nearly all actives have a fitted effect of over 50% in size
How it was run: as §3

[10] = A CellTox Green Cytotoxicity Assay to monitor cytotoxicity in HepG2 cells - 8 hour (AID 1224890); also: nearly all actives have a fitted effect of over 45% in size
How it was run: as §2

[11] = qHTS assay to identify small molecule antagonists of the estrogen receptor alpha (ER-alpha) signaling pathway using the BG1 cell line in the presence of 0.1 nM 17-beta-estradiol - cell viability counter screen (AID 1259241); also: nearly all actives have a fitted effect of over 40% in size
How it was run: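 Cells were plated and left 24 hr, compounds in DMSO were pinned in, 17beta-estradiol was added to 0.1 nM final, and after 22 hr CellTiter-Fluor reagent was added for 30 min before fluorescence was read.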

[12] = qHTS assay to identify small molecule antagonists of the androgen receptor (AR) signaling pathway using the MDA cell line in the presence of 0.5 nM R1881 - cell viability counter screen (AID 1259242); also: nearly all actives have a fitted effect of over 45% in size
How it was run: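 Viability of MDA-kb2 cells was multiplexed with the luciferase AR readout; after 16 hr with compounds and R1881 at 0.5 nM final, CellTiter-Fluor fluorescence was recorded.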

[13] = target: Estrogen receptor (Homo sapiens) (UniProt P03372); assay: qHTS assay to identify small molecule antagonists of the estrogen receptor alpha (ER-alpha) signaling pathway using the BG1 cell line in the presence of 0.1 nM 17-beta-estradiol (AID 1259244); also: nearly all actives have a fitted effect of over 50% in size
Chain of Estrogen receptor (Homo sapiens) (P03372 whole entry, looked up): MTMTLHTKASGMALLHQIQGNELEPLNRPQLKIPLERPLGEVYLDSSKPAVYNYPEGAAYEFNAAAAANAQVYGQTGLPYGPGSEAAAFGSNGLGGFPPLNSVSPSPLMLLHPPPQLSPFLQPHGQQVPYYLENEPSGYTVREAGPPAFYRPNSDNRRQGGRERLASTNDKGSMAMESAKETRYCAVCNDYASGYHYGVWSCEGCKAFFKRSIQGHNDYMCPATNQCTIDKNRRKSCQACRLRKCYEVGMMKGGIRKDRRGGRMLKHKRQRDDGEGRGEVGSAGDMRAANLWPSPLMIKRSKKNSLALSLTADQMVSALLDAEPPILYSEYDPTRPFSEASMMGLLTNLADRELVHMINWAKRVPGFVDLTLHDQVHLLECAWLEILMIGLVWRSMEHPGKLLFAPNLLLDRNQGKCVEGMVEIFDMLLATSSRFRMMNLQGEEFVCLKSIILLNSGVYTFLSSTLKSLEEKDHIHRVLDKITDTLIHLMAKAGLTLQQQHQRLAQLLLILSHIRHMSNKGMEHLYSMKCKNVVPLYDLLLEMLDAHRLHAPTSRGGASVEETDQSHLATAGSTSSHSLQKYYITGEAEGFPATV
How it was run: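 Estradiol at 0.1 nM (final) stimulates the endogenous ER-alpha of VM7Luc4E2 cells carrying an ERE-driven luciferase; compounds are co-incubated 22 h at 37C and luciferase output quantified by luminescence.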

[14] = qHTS assay to identify small molecule HDAC inhibitors (AID 1259364); also: potency is read from the fitted curve at half-maximal effect;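 also: wild-type HCT-116 cells with endogenous class I/II HDAC activity; nearly all actives have a fitted effect of over 45% in size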; as to activity change, negative = inhibition: top concentration of the series differs between compounds
How it was run: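 Read-out: luminescence of HDAC-Glo I/II reagent, 30 min RT, reflecting class I/II deacetylase activity in whole HCT-116 cells pre-exposed 2 h to DMSO-dissolved compounds.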

[15] = qHTS assay to identify small molecule HDAC inhibitors - cell viability counter screen (AID 1259365)
How it was run: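 Counter screen in wild-type HCT-116 cells: compounds dissolved in DMSO are pin-transferred onto overnight-plated cells and left 2hr at 37C. ATP-based CellTiter-Glo luminescence then measures viable cells.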

[16] = qHTS assay to identify small molecule agonists of the sonic hedgehog signaling (Shh) pathway - cell viability counter screen (AID 1259366); also: nearly all actives have a fitted effect of over 50% in size
How it was run: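 Cells are plated at 2,000 per well and left 4hr at 37C, 5% CO2 before compound addition. After 23hr of treatment, CellTiter-Fluor reagent is added for 1hr at 37C and fluorescence is measured.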

[17] = qHTS assay to identify small molecule antagonists of the sonic hedgehog signaling (Shh) pathway - cell viability counter screen (AID 1259367); also: nearly all actives have a fitted effect of over 55% in size
How it was run: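 NIH/3T3-derived Gli1-Luc reporter cells (2,000 per well) rested 4 hr at 37 C, then received DMSO compounds plus conditioned medium. After 23 hr of treatment, CellTiter-Fluor was added for 1 hr at 37C and fluorescence read.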

[18] = qHTS assay to identify small molecule agonists of the sonic hedgehog signaling (Shh) pathway (AID 1259368; calls by dose curve;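 also: NIH/3T3-derived 3T3Gli1-Luc cells carrying a stable Gli1-driven firefly luciferase reporter; series mostly up to about 92 µM; nearly all actives have a fitted effect of over 15% in size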)
How it was run: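 A Gli1 transcriptional response element controlled firefly luciferase in 3T3Gli1-Luc cells. Compounds and a positive control were added 4 hr after plating, and cells were incubated a further 24 hr at 37 C before luminescence detection.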

[19] = qHTS assay to identify small molecule phospholipidosis (PLD) inducers (AID 1259344; active = well fitted curve in the direction sought with a large enough effect; an effect the other way counts as inactive or inconclusive)
How it was run: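 HepG2 cells on collagen I, attached 4 h at 37 C, were co-treated with compound and LipidTOX Red dye for 24 h at 37 C, then fixed with paraformaldehyde plus Hoechst 33342 and imaged by high-content microscopy for phospholipid accumulation.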

[20] = target: Androgen receptor (Homo sapiens) (UniProt P10275); assay: qHTS assay to identify small molecule antagonists of the androgen receptor (AR) signaling pathway using the MDA cell line in the presence of 0.5 nM R1881 (AID 1259243); also: nearly all actives have a fitted effect of over 50% in size
Chain of Androgen receptor (Homo sapiens) (P10275 whole entry, looked up): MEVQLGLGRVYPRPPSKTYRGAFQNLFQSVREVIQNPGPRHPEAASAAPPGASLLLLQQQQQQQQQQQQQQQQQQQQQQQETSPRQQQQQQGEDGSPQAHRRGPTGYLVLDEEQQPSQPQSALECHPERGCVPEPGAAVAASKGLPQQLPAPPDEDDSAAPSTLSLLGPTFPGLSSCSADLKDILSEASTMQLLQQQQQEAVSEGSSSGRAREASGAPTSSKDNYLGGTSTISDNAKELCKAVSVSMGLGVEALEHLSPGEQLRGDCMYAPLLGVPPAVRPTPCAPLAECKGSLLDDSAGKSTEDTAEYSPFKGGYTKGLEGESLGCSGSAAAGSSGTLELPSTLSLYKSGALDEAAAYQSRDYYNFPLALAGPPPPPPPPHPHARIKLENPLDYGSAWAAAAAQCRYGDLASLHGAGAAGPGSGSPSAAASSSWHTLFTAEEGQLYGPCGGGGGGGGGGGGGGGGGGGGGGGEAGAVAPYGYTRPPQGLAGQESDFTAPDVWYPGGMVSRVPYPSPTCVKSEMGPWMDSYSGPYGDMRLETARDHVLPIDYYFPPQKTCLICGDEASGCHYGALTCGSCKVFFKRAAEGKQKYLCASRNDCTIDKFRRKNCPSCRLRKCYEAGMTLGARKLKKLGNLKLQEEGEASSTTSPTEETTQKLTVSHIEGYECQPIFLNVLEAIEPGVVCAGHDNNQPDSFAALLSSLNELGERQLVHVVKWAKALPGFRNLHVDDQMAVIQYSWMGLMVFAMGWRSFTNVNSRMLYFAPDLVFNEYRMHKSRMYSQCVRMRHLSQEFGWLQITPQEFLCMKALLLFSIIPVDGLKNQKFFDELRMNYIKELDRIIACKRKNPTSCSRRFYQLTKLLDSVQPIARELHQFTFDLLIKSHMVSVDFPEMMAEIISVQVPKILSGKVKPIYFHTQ
How it was run: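 Reporter cells cultured without CO2 receive test chemicals, then 0.5 nM R1881 final; after 16 hr at 37C, ONE-Glo is added and light output recorded.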

CN(C)C(=O)Oc1ccc[n+](C)c1
outcome [1]: inactive
Potency [2]: inactive
Potency [3]: inactive
outcome [4]: inactive
outcome [5]: inactive
Potency [6]: inactive
Potency [7]: inactive
outcome [8]: inactive
Potency [9]: inactive
outcome [10]: inactive
outcome [11]: inactive
outcome [12]: inactive
outcome [13]: inactive
Potency [14]: inactive
outcome [15]: inactive
Potency [16]: inactive
Potency [17]: inactive
outcome [18]: inactive

CCCCCCCCCCOc1cc2c(=O)c(C(=O)OCC)c[nH]c2cc1OCC
cytotoxicity increase [1]: 0.664% [at 6.97 µM]
cytotoxicity [2]: 9.56% [at 6.97 µM]
cytotoxicity increase [3]: -9.18% [at 6.97 µM]
cytotoxicity increase [4]: 2.19% [at 6.97 µM]
activity change, negative = cytotoxic [5]: 4.28% [at 6.97 µM]
activity change, negative = cytotoxicity [6]: 3.7% [at 6.97 µM]
activity change, negative = cytotoxicity [7]: 3.87% [at 6.97 µM]
activity change [8]: 0.406% [at 6.97 µM]
activity change, negative = cytotoxicity [9]: 9.73% [at 6.97 µM]
cytotoxicity increase [10]: -1.8% [at 6.97 µM]
activity change, negative = cytotoxicity [11]: 4.33% [at 8.39 µM]
viability change, negative = cytotoxic [12]: 2.82% [at 8.39 µM]
activity change, negative = inhibition [13]: -1.66% [at 8.39 µM]
outcome [19]: inactive
activity change, negative = inhibition [14]: 0.14% [at 8.39 µM]
activity change, negative = cytotoxicity [15]: 9.44% [at 8.39 µM]
viability change, negative = cytotoxic [16]: 2.95% [at 8.39 µM]
viability change, negative = cytotoxic [17]: 5.79% [at 8.39 µM]
activity change [18]: -0.042% [at 8.39 µM]

CCC(C)(CCCC(C)C)OC(C)=O (centres undefined)
outcome [1]: inactive
Potency [2]: inactive
Potency [3]: inactive
outcome [4]: inactive
outcome [5]: inactive
Potency [6]: inactive
Potency [7]: inactive
outcome [8]: inactive
Potency [9]: inactive
outcome [10]: inactive
outcome [11]: inactive
outcome [12]: inactive
outcome [13]: inactive
Potency [14]: inactive
outcome [15]: inactive
Potency [16]: inactive
Potency [17]: inactive
outcome [18]: inactive

O=[N+]([O-])c1cncn1CCN1CCOCC1
outcome [1]: inactive
Potency [2]: inactive
Potency [3]: inactive
outcome [4]: inactive
outcome [5]: inactive
Potency [6]: inactive
Potency [7]: inactive
outcome [8]: inactive
Potency [9]: inactive
outcome [10]: inactive
outcome [11]: inactive
outcome [12]: inactive
Potency [20]: inactive
outcome [13]: inactive
Potency [14]: inactive
outcome [15]: inactive
Potency [16]: inactive
Potency [17]: inactive
outcome [18]: inactive

CC(N)C12CC3CC(CC(C3)C1)C2 (centres undefined)
outcome [1]: inactive
Potency [2]: inactive
Potency [3]: inactive
outcome [4]: inactive
outcome [5]: inactive
Potency [6]: inactive
Potency [7]: inactive
outcome [8]: inactive
Potency [9]: inactive
outcome [10]: inactive
outcome [11]: inactive
outcome [12]: inactive
outcome [13]: inactive
outcome [19]: inactive
Potency [14]: inactive
outcome [15]: inactive
Potency [16]: inactive
Potency [17]: inactive
outcome [18]: inactive

CN1CC(=O)N/C1=N/C(=O)Nc1cccc(Cl)c1
outcome [1]: inactive
Potency [2]: inactive
Potency [3]: inactive
outcome [4]: inactive
outcome [5]: inactive
Potency [6]: inactive
Potency [7]: inactive
outcome [8]: inactive
Potency [9]: inactive
outcome [10]: inactive
outcome [11]: inactive
outcome [12]: inactive
outcome [13]: inactive
Potency [14]: 4.22 µM (active)
outcome [15]: inactive
Potency [16]: inactive
Potency [17]: inactive
outcome [18]: inactive

CCCOC(=O)CC
outcome [1]: inactive
Potency [2]: inactive
Potency [3]: inactive
outcome [4]: inactive
outcome [5]: inactive
Potency [6]: inactive
Potency [7]: inactive
outcome [8]: inactive
Potency [9]: inactive
outcome [10]: inactive
outcome [11]: inactive
outcome [12]: inactive
Potency [20]: inactive
outcome [13]: inactive
Potency [14]: inactive
outcome [15]: inactive
Potency [16]: inactive
outcome [18]: inactive
